Measurements: PubChem BioAssay (NCATS)
Inconclusive results are not listed. Values without a mark were called inactive. Activity calls are given as the source filed them. The call rests on the fitted dose curve; in most records, active means well fitted inhibition curve with a large enough effect; inconclusive means small, poorly fitted or top-dose-only effect; inactive means no such curve, though single readings can be large or run the other way.

What follows are molecules tested against Glutaminase kidney isoform, mitochondrial (Homo sapiens) (UniProt O94925) (assay: qHTS for Inhibitors of Glutaminase (GLS): LOPAC Validation (AID 624146; further: nearly all actives have a fitted effect of over 60% in size;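 on activity change, negative = inhibition: glutamate product detected by oxidase and peroxidase coupled Amplex red fluorescence gain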)). Conditions: glutaminase enzyme activity inhibition; series mostly up to 46.1 µM; activity change, negative = inhibition: at the top concentration.
Text: Glutaminase (GLS) catalyzes the hydrolysis of glutamine into glutamate and ammonia. It plays a critical role in glutaminolysis, which is an important energy source for proliferating cells. It was shown that c-Myc, an oncogenic transcription factor known to regulate microRNAs and to stimulate cell proliferation, increases glutamine metabolism by stimulating the expression of GLS via direct suppression of miR23a and miR23b.
GLS is also thought to play a pathogenic role on HAD using a human HIV-1 infected macrophage system. […] GLS inhibition limits glutamate release and provides neuroprotection against HIV-1 infected macrophages.
The overall goal of this project is to identify small molecule inhibitors of GLS through quantitative high throughput screening (qHTS) of the MLSMR. A validated potent and selective inhibitor can be used as a tool molecule to further study the pharmacology of its target as well as explore its potential therapeutic application in cancer and inflammatory neurological disorders, such as HIV1-associated dementia (HAD) and multiple sclerosis.
NIH Chemical Genomics Center [NCGC]
NIH Molecular Libraries Probe Centers Network [MLPCN]
Assay Submitter (PI): Barbara S. Slusher, Johns Hopkins University
Three 3 uL of hKGA is dispensed into black well 1536-well plates in 45 mM KH2PO4 (pH 8.2), 0.02% Tween-20. Then 23 nL of compounds are added through pin tool transfer. To this, 1 uL of 1mM L-Glutamine and 1 uL of a solution of L-Glutamateoxidase, HRP, Amplex red are added. Plate is centrifuged for 25 sec before an initial fluorescence read is obtained on the ViewLux, after 30 min of RT incubation, the final read is taken on the ViewLux.
On the % scale 0 is the no-effect control and ±100 the full control effect; potency means the concentration at half of the fitted maximal effect.

Glutaminase kidney isoform, mitochondrial (Homo sapiens), sequence (O94925 whole entry, looked up, canonical isoform): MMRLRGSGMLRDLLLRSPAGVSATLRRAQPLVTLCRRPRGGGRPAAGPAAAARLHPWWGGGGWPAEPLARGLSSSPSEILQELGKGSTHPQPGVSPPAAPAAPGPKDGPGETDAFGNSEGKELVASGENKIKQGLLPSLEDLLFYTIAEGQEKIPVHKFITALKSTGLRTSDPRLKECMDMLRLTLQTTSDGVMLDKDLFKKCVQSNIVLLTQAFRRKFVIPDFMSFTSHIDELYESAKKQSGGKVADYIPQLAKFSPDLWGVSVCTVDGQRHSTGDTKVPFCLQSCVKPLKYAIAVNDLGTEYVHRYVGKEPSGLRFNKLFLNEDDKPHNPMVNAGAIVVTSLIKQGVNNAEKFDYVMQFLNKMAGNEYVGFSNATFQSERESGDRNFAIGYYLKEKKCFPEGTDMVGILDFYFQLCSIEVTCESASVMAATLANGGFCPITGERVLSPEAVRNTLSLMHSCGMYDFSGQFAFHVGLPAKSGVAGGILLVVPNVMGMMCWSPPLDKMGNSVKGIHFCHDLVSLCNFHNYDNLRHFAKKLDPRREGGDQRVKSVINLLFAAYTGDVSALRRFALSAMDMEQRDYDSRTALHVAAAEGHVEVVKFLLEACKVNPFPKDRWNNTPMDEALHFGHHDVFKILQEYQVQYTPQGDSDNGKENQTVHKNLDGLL

Point of comparison: CC(C)[N+](C)(CCOC(=O)C1c2ccccc2Oc2ccccc21)C(C)C, “activity change, negative = inhibition” value -10.8%. Against it:
- CC(=O)[C@@]1(O)CC[C@H]2[C@@H]3CCC4=CC(=O)CC[C@]4(C)[C@H]3CC[C@@]21C — higher, -10.1%
- Cc1cccc(C)c1NC(=O)C(C)N (stereo not given) — lower, -17.9%
- COCCOC(=O)C1=C(C)NC(C)=C(C(=O)OC(C)C)C1c1cccc([N+](=O)[O-])c1 (stereo not given) — higher, 32.1%
- NC(N)=NC(=O)Cc1c(Cl)cccc1Cl — higher, -3.52%
- O=C(O)CP(=O)(O)O — lower, -19.3%
- OCCN1CCN(CC/C=C2/c3ccccc3Sc3ccc(C(F)(F)F)cc32)CC1 — lower, -18.9%
- NC(=O)c1cn(Cc2c(F)cccc2F)nn1 — higher, -9.14%
- COc1cc(Cc2cnc(N)nc2N)cc(OC)c1OC — higher, -2.54%
- CN(C)C(=O)Oc1ccc[n+](C)c1 — higher, -9.16%
- C[N+](C)(C)CCOC(=O)CCC(=O)OCC[N+](C)(C)C — higher, 8.18%
- CC(=O)[C@]1(O)Cc2c(O)c3c(c(O)c2[C@@H](O[C@H]2C[C@H](N)[C@H](O)[C@H](C)O2)C1)C(=O)c1ccccc1C3=O — lower, -93.4%
- Cc1ccc(/C(=C\CN2CCCC2)c2ccccn2)cc1 — lower, -21.5%
- CC(=O)Nc1nnc(S(N)(=O)=O)s1 — higher, -4.07%
- NS(=O)(=O)c1cc2c(cc1Cl)NC(C1CC3C=CC1C3)NS2(=O)=O (stereo not given) — higher, -7.61%
- CN(C)CCN(Cc1cccs1)c1ccccn1 — higher, 4.04%
- O=c1[nH]c(=O)n([C@H]2C[C@H](O)[C@@H](CO)O2)cc1Br — lower, -21.1%
- NC1=NCC2c3ccccc3Cc3ccccc3N12 (stereo not given) — higher, 13.2%
- NC(=O)N1c2ccccc2C=Cc2ccccc21 — higher, -3.27%
- Cc1ccc(=O)n(-c2ccccc2)c1 — lower, -14.1%
- CN(C)CCOC(=O)COc1ccc(Cl)cc1 — higher, 38.4%
- N[C@@H](COP(=O)(O)O)C(=O)O — lower, -20.4%
- CCOC(=O)C1=C(C)NC(C)=C(C(=O)OC)C1c1cccc(Cl)c1Cl (stereo not given) — higher, -10.7%
- COc1cc(C(=O)OCCCN2CCCN(CCCOC(=O)c3cc(OC)c(OC)c(OC)c3)CC2)cc(OC)c1OC — higher, -7.71%
- CNCCCN1c2ccccc2CCc2ccccc21 — higher, -8.33%
- CC1=NS(=O)(=O)c2cc(Cl)ccc2N1 — higher, 37.8%
- Nc1nc(N)c2nc(-c3ccccc3)c(N)nc2n1 — higher, 4.66%
- CCCCNc1ccc(C(=O)OCCN(C)C)cc1 — lower, -32.7%
- CCCCNc1c(C(=O)OCC)c(C)nc2c1cnn2CC — higher, -8.83%
- O=C1NCN(c2ccccc2)C12CCN(CCCC(c1ccc(F)cc1)c1ccc(F)cc1)CC2 — higher, 106%
- O=C(O)CN(CCOCCOCCN(CC(=O)O)CC(=O)O)CC(=O)O — higher, -9.74%
- CN(C)C/C=C(/c1ccc(Br)cc1)c1cccnc1 — higher, -5.38%
- CN(C)C(=O)Oc1cccc([N+](C)(C)C)c1 — higher, 20.4%
- NCCCNCCSP(=O)(O)O — higher, -3.74%
- COc1ccc2c(c1OC)C(=O)O[C@@H]2[C@H]1c2c(cc3c(c2OC)OCO3)CCN1C — higher, 244%
- O=C(O)CCCCCCCC(=O)O — higher, -0.462%
- Cc1nc2ccccn2c(=O)c1CCN1CCC(C(=O)c2ccc(F)cc2)CC1 — lower, -12.2%

Cc1ccc(S(=O)(=O)NC(=O)NN2CCCCCC2)cc1 was tested, and the Potency was 10 µM (active).
For CC(C)COCC(CN(Cc1ccccc1)c1ccccc1)N1CCCC1 (stereo not given), the Potency was 2.24 µM (active).
With COC(=O)[C@H]1[C@H]2C[C@@H]3c4[nH]c5cc(OC)ccc5c4CCN3C[C@H]2C[C@@H](OC(=O)c2cc(OC)c(OC)c(OC)c2)[C@@H]1OC the Potency was 10 µM (active).
